# Results from publication PMC11062922 (Nature Chemical Biology, 2023).
# Read-outs that look alike come from different tables or passages of the source.
# Tests used:
# [1] = system: LATS1; settings: read-out: apparent Kd, n = 1
# [2] = system: MAP2K2; settings: read-out: apparent Kd, n = 1
# [3] = compound concentrations:100 nM and 1000 nM (sheet 'Lestaurtinib' of Supplementary Table 1),run:Lestaurtinib_02624_R1,Plate:MR020
# [4] = compound concentrations:100 nM and 1000 nM (sheet 'Lestaurtinib' of Supplementary Table 1),run:Lestaurtinib_02624_R2,Plate:MR020
# [5] = compound concentrations:100 nM and 1000 nM (sheet 'Lestaurtinib' of Supplementary Table 1),run:Lestaurtinib_02624_R3,Plate:MR020
# [6] = compound concentrations:100 nM and 1000 nM (sheet 'Lestaurtinib' of Supplementary Table 1),run:Lestaurtinib_02724_R1,Plate:MR021
# [7] = compound concentrations:100 nM and 1000 nM (sheet 'Lestaurtinib' of Supplementary Table 1),run:Lestaurtinib_02752_R1,Plate:MR025
# [8] = compound concentrations:100 nM and 1000 nM (sheet 'Lestaurtinib' of Supplementary Table 1),run:Lestaurtinib_02752_R2,Plate:MR025
substance,measurement,setting,value
Lestaurtinib,potency estimated from few doses,[1]; [3],0.0258 µM
same,potency estimated from few doses,[1]; [4],0.0409 µM
same,potency estimated from few doses,[1]; [5],0.0389 µM
same,potency estimated from few doses,[1]; [6],0.0134 µM
same,potency estimated from few doses,"[1]; compound concentrations:100 nM and 1000 nM (sheet 'Lestaurtinib' of Supplementary Table 1),run:Lestaurtinib_02724_R3,Plate:MR021",0.0132 µM
same,potency estimated from few doses,"[1]; compound concentrations:100 nM and 1000 nM (sheet 'Lestaurtinib' of Supplementary Table 1),run:Lestaurtinib_02741_R2,Plate:MR023",0.027 µM
same,potency estimated from few doses,"[1]; compound concentrations:100 nM and 1000 nM (sheet 'Lestaurtinib' of Supplementary Table 1),run:Lestaurtinib_02748_R1,Plate:MR024",0.0362 µM
same,potency estimated from few doses,"[1]; compound concentrations:100 nM and 1000 nM (sheet 'Lestaurtinib' of Supplementary Table 1),run:Lestaurtinib_02748_R3,Plate:MR024",0.0564 µM
same,potency estimated from few doses,[1]; [7],0.0273 µM
same,potency estimated from few doses,[1]; [8],0.0329 µM
same,potency estimated from few doses,"[1]; compound concentrations:100 nM and 1000 nM (sheet 'Lestaurtinib' of Supplementary Table 1),run:Lestaurtinib_02752_R3,Plate:MR025",0.0523 µM
same,potency estimated from few doses,"[1]; compound concentrations:100 nM and 1000 nM (sheet 'Lestaurtinib' of Supplementary Table 1),run:Lestaurtinib_02765_R1,Plate:MR026",0.0404 µM
same,potency estimated from few doses,"[1]; compound concentrations:100 nM and 1000 nM (sheet 'Lestaurtinib' of Supplementary Table 1),run:Lestaurtinib_02765_R2,Plate:MR026",0.0486 µM
same,potency estimated from few doses,"[1]; compound concentrations:100 nM and 1000 nM (sheet 'Lestaurtinib' of Supplementary Table 1),run:Lestaurtinib_02765_R3,Plate:MR026",0.0667 µM
same,potency estimated from few doses,"[1]; compound concentrations:100 nM and 1000 nM (sheet 'Lestaurtinib' of Supplementary Table 1),run:Lestaurtinib_02768_R1,Plate:MR028",0.0317 µM
same,potency estimated from few doses,"[1]; compound concentrations:100 nM and 1000 nM (sheet 'Lestaurtinib' of Supplementary Table 1),run:Lestaurtinib_02795_R1,Plate:MR022",0.0151 µM
same,potency estimated from few doses,"[1]; compound concentrations:100 nM and 1000 nM (sheet 'Lestaurtinib' of Supplementary Table 1),run:Lestaurtinib_02795_R3,Plate:MR022",0.0469 µM
same,potency estimated from few doses,"[1]; compound concentrations:100 nM and 1000 nM (sheet 'Lestaurtinib' of Supplementary Table 1),run:Lestaurtinib_02802_R1,Plate:MR029",0.0386 µM
same,potency estimated from few doses,"[1]; compound concentrations:100 nM and 1000 nM (sheet 'Lestaurtinib' of Supplementary Table 1),run:Lestaurtinib_02802_R2,Plate:MR029",0.026 µM
same,potency estimated from few doses,"[1]; compound concentrations:100 nM and 1000 nM (sheet 'Lestaurtinib' of Supplementary Table 1),run:Lestaurtinib_02896_R1,Plate:MR030",0.0151 µM
same,potency estimated from few doses,"[1]; compound concentrations:100 nM and 1000 nM (sheet 'Lestaurtinib' of Supplementary Table 1),run:Lestaurtinib_02896_R2,Plate:MR030",0.0279 µM
same,potency estimated from few doses,"[1]; compound concentrations:100 nM and 1000 nM (sheet 'Lestaurtinib' of Supplementary Table 1),run:Lestaurtinib_03172_R1,Plate:MR031",0.0409 µM
same,potency estimated from few doses,"[1]; compound concentrations:100 nM and 1000 nM (sheet 'Lestaurtinib' of Supplementary Table 1),run:Lestaurtinib_03172_R2,Plate:MR031",0.0327 µM
same,potency estimated from few doses,"[1]; compound concentrations:100 nM and 1000 nM (sheet 'Lestaurtinib' of Supplementary Table 1),run:Lestaurtinib_03172_R3,Plate:MR031",0.0301 µM
same,potency estimated from few doses,"[1]; compound concentrations:100 nM and 1000 nM (sheet 'Lestaurtinib' of Supplementary Table 1),run:Lestaurtinib_03252_R1,Plate:MR032",0.0411 µM
same,potency estimated from few doses,"[1]; compound concentrations:100 nM and 1000 nM (sheet 'Lestaurtinib' of Supplementary Table 1),run:Lestaurtinib_03260_R2,Plate:MR033",0.066 µM
same,potency estimated from few doses,"[1]; compound concentrations:100 nM and 1000 nM (sheet 'Lestaurtinib' of Supplementary Table 1),run:Lestaurtinib_03260_R3,Plate:MR033",0.0578 µM
same,potency estimated from few doses,"[2]; compound concentrations:100 nM and 1000 nM (sheet 'Lestaurtinib' of Supplementary Table 1),run:Lestaurtinib_02339_R1,Plate:MR001",1.93 µM
same,potency estimated from few doses,"[2]; compound concentrations:100 nM and 1000 nM (sheet 'Lestaurtinib' of Supplementary Table 1),run:Lestaurtinib_02339_R2,Plate:MR001",0.822 µM
same,potency estimated from few doses,"[2]; compound concentrations:100 nM and 1000 nM (sheet 'Lestaurtinib' of Supplementary Table 1),run:Lestaurtinib_02339_R3,Plate:MR001",0.836 µM
same,potency estimated from few doses,"[2]; compound concentrations:100 nM and 1000 nM (sheet 'Lestaurtinib' of Supplementary Table 1),run:Lestaurtinib_02364_R1,Plate:MR002",1.21 µM
same,potency estimated from few doses,"[2]; compound concentrations:100 nM and 1000 nM (sheet 'Lestaurtinib' of Supplementary Table 1),run:Lestaurtinib_02364_R2,Plate:MR002",1.67 µM
same,potency estimated from few doses,"[2]; compound concentrations:100 nM and 1000 nM (sheet 'Lestaurtinib' of Supplementary Table 1),run:Lestaurtinib_02367_R1,Plate:MR003",0.557 µM
same,potency estimated from few doses,"[2]; compound concentrations:100 nM and 1000 nM (sheet 'Lestaurtinib' of Supplementary Table 1),run:Lestaurtinib_02367_R2,Plate:MR003",0.665 µM
same,potency estimated from few doses,"[2]; compound concentrations:100 nM and 1000 nM (sheet 'Lestaurtinib' of Supplementary Table 1),run:Lestaurtinib_02367_R3,Plate:MR003",2.22 µM
same,potency estimated from few doses,"[2]; compound concentrations:100 nM and 1000 nM (sheet 'Lestaurtinib' of Supplementary Table 1),run:Lestaurtinib_02407_R1,Plate:MR005",0.0963 µM
same,potency estimated from few doses,"[2]; compound concentrations:100 nM and 1000 nM (sheet 'Lestaurtinib' of Supplementary Table 1),run:Lestaurtinib_02407_R2,Plate:MR005",0.143 µM
same,potency estimated from few doses,"[2]; compound concentrations:100 nM and 1000 nM (sheet 'Lestaurtinib' of Supplementary Table 1),run:Lestaurtinib_02407_R3,Plate:MR005",0.794 µM
same,potency estimated from few doses,"[2]; compound concentrations:100 nM and 1000 nM (sheet 'Lestaurtinib' of Supplementary Table 1),run:Lestaurtinib_02422_R3,Plate:MR006",1.8 µM
same,potency estimated from few doses,"[2]; compound concentrations:100 nM and 1000 nM (sheet 'Lestaurtinib' of Supplementary Table 1),run:Lestaurtinib_02437_R1,Plate:MR007",0.159 µM
same,potency estimated from few doses,"[2]; compound concentrations:100 nM and 1000 nM (sheet 'Lestaurtinib' of Supplementary Table 1),run:Lestaurtinib_02437_R2,Plate:MR007",1.37 µM
same,potency estimated from few doses,"[2]; compound concentrations:100 nM and 1000 nM (sheet 'Lestaurtinib' of Supplementary Table 1),run:Lestaurtinib_02437_R3,Plate:MR007",0.0989 µM
same,potency estimated from few doses,"[2]; compound concentrations:100 nM and 1000 nM (sheet 'Lestaurtinib' of Supplementary Table 1),run:Lestaurtinib_02438_R1,Plate:MR008",1.8 µM
same,potency estimated from few doses,"[2]; compound concentrations:100 nM and 1000 nM (sheet 'Lestaurtinib' of Supplementary Table 1),run:Lestaurtinib_02438_R2,Plate:MR008",0.876 µM
same,potency estimated from few doses,"[2]; compound concentrations:100 nM and 1000 nM (sheet 'Lestaurtinib' of Supplementary Table 1),run:Lestaurtinib_02438_R3,Plate:MR008",0.745 µM
same,potency estimated from few doses,"[2]; compound concentrations:100 nM and 1000 nM (sheet 'Lestaurtinib' of Supplementary Table 1),run:Lestaurtinib_02443_R2,Plate:MR009",0.782 µM
same,potency estimated from few doses,"[2]; compound concentrations:100 nM and 1000 nM (sheet 'Lestaurtinib' of Supplementary Table 1),run:Lestaurtinib_02443_R3,Plate:MR009",0.924 µM
same,potency estimated from few doses,"[2]; compound concentrations:100 nM and 1000 nM (sheet 'Lestaurtinib' of Supplementary Table 1),run:Lestaurtinib_02473_R1,Plate:MR010",0.838 µM
same,potency estimated from few doses,"[2]; compound concentrations:100 nM and 1000 nM (sheet 'Lestaurtinib' of Supplementary Table 1),run:Lestaurtinib_02482_R1,Plate:MR011",1.4 µM
same,potency estimated from few doses,"[2]; compound concentrations:100 nM and 1000 nM (sheet 'Lestaurtinib' of Supplementary Table 1),run:Lestaurtinib_02482_R2,Plate:MR011",1.36 µM
same,potency estimated from few doses,"[2]; compound concentrations:100 nM and 1000 nM (sheet 'Lestaurtinib' of Supplementary Table 1),run:Lestaurtinib_02482_R3,Plate:MR011",1.3 µM
same,potency estimated from few doses,"[2]; compound concentrations:100 nM and 1000 nM (sheet 'Lestaurtinib' of Supplementary Table 1),run:Lestaurtinib_02487_R3,Plate:MR012",1.3 µM
same,potency estimated from few doses,"[2]; compound concentrations:100 nM and 1000 nM (sheet 'Lestaurtinib' of Supplementary Table 1),run:Lestaurtinib_02496_R3,Plate:MR013",1.43 µM
same,potency estimated from few doses,"[2]; compound concentrations:100 nM and 1000 nM (sheet 'Lestaurtinib' of Supplementary Table 1),run:Lestaurtinib_02566_R2,Plate:MR014",1.24 µM
same,potency estimated from few doses,"[2]; compound concentrations:100 nM and 1000 nM (sheet 'Lestaurtinib' of Supplementary Table 1),run:Lestaurtinib_02566_R3,Plate:MR014",0.835 µM
same,potency estimated from few doses,"[2]; compound concentrations:100 nM and 1000 nM (sheet 'Lestaurtinib' of Supplementary Table 1),run:Lestaurtinib_02572_R1,Plate:MR015",1.37 µM
same,potency estimated from few doses,"[2]; compound concentrations:100 nM and 1000 nM (sheet 'Lestaurtinib' of Supplementary Table 1),run:Lestaurtinib_02577_R1,Plate:MR016",1.37 µM
same,potency estimated from few doses,"[2]; compound concentrations:100 nM and 1000 nM (sheet 'Lestaurtinib' of Supplementary Table 1),run:Lestaurtinib_02577_R2,Plate:MR016",0.883 µM
same,potency estimated from few doses,"[2]; compound concentrations:100 nM and 1000 nM (sheet 'Lestaurtinib' of Supplementary Table 1),run:Lestaurtinib_02577_R3,Plate:MR016",0.852 µM
same,potency estimated from few doses,"[2]; compound concentrations:100 nM and 1000 nM (sheet 'Lestaurtinib' of Supplementary Table 1),run:Lestaurtinib_02584_R3,Plate:MR017",1.58 µM
same,potency estimated from few doses,"[2]; compound concentrations:100 nM and 1000 nM (sheet 'Lestaurtinib' of Supplementary Table 1),run:Lestaurtinib_02601_R1,Plate:MR018",0.728 µM
same,potency estimated from few doses,"[2]; compound concentrations:100 nM and 1000 nM (sheet 'Lestaurtinib' of Supplementary Table 1),run:Lestaurtinib_02606_R1,Plate:MR019",0.691 µM
same,potency estimated from few doses,"[2]; compound concentrations:100 nM and 1000 nM (sheet 'Lestaurtinib' of Supplementary Table 1),run:Lestaurtinib_02606_R3,Plate:MR019",1.15 µM
same,potency estimated from few doses,[2]; [3],0.976 µM
same,potency estimated from few doses,[2]; [4],1.76 µM
same,potency estimated from few doses,[2]; [5],1.49 µM
same,potency estimated from few doses,[2]; [6],1.32 µM
same,potency estimated from few doses,"[2]; compound concentrations:100 nM and 1000 nM (sheet 'Lestaurtinib' of Supplementary Table 1),run:Lestaurtinib_02724_R2,Plate:MR021",1.51 µM
same,potency estimated from few doses,"[2]; compound concentrations:100 nM and 1000 nM (sheet 'Lestaurtinib' of Supplementary Table 1),run:Lestaurtinib_02741_R3,Plate:MR023",0.875 µM
same,potency estimated from few doses,"[2]; compound concentrations:100 nM and 1000 nM (sheet 'Lestaurtinib' of Supplementary Table 1),run:Lestaurtinib_02748_R2,Plate:MR024",1.49 µM
same,potency estimated from few doses,[2]; [7],0.842 µM
same,potency estimated from few doses,[2]; [8],0.925 µM
